Assay results published in PubChem BioAssay (NCATS).
“And” between values parts separate entries of the source, which are not always exact repeats. Equal values may be shown once. Records with an inconclusive call do not appear. The source made the active and inactive calls.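 How the source made its calls, unless noted: active means compounds whose dose series gives a full or clear partial fitted curve of increased nuclear translocation; inconclusive means weak partial curve or effect only at the top dose; inactive means no dose-dependent translocation response.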

Key:
[1] = Stat Signaling Pathway (AID 446; active means well fitted curve in either direction with a large enough effect, not every such curve was filed as active;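 further: ME-180 cervical cancer cells given 40 pM IL-6 alongside compound; SIE-controlled beta-lactamase reporter measured as 460/530 nm FRET emission ratio; on the % scale 0 is the no-effect control and ±100 the full control effect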); conditions: ME-180 SIE beta-lactamase reporter, IL-6 stimulated, 5 h
Procedure, shortened: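 ME-180 cells carrying a SIE-driven beta-lactamase reporter are stimulated with 40 pM IL-6 for 5 h at 37C in the presence of compound. The 460/530 nm FRET substrate ratio is read after 2.5 h at RT. Data are normalised to 300 pM IL-6 and to 125 nM JAK inhibitor controls.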

[2] = biological target: Glucocorticoid receptor (Homo sapiens) (UniProt P04150); test: GR-GFP Redistribution (AID 450); conditions: U2OS GR-GFP nuclear translocation, laser cytometry, 2 h; further: potency means the concentration at half of the fitted maximal effect
[3] = biological target: Mitogen-activated protein kinase 10 (Mus musculus) (UniProt Q61831); test: JNK3 AlphaScreen Assay (AID 530; active means well fitted curve in either direction with a large enough effect, not every such curve was filed as active;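 further: kinase came from lysate of stimulated human HepG2 cells; signal reports phosphorylation of biotinylated GST-cJun 1-79 at Ser73 with 10 µM ATP; on the % scale 0 is the no-effect control and ±100 the full control effect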); conditions: JNK3 lysate, c-Jun phosphorylation; series mostly up to 57.1 µM
Procedure, shortened: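 qHTS format: compounds tested as titrations against IL-1beta/TNF-alpha-activated HepG2 lysate JNK3 with biotin-GST-cJun substrate and 10 uM ATP at room temperature. Loss of anti-phospho-cJun AlphaScreen signal indicates inhibition.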

[4] = Cell Viability - H-4-II-E (AID 543; active means well fitted curve in the direction sought with a large enough effect; an effect the other way counts as inactive or inconclusive; further: potency means the concentration at half of the fitted maximal effect; nearly all actives have a fitted effect of over 35% in size); conditions: H-4-II-E rat hepatoma viability; series mostly up to 92.2 µM
Procedure, shortened: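 Rat hepatoma H-4-II-E cells (1500/well) were plated, incubated 5 hr at 37 °C, then exposed to compounds for 40 hr at 37 °C. Cellular ATP was read by CellTiter-Glo luminescence; AC50 came from Hill-equation fits of concentration-response data.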

[5] = Cell Viability - SH-SY5Y (AID 544; active means well fitted curve in the direction sought with a large enough effect; an effect the other way counts as inactive or inconclusive; further: potency means the concentration at half of the fitted maximal effect; nearly all actives have a fitted effect of over 55% in size); conditions: SH-SY5Y neuroblastoma cell viability; viability change, negative = cytotoxic: at 92.2 µM (top of the series)
Procedure, shortened: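 Human neuroblastoma SH-SY5Y cells (1500/well) in complete medium were exposed to compounds for 40 hr at 37 °C; intracellular ATP was then quantified by CellTiter-Glo luminescence after 20 min at room temperature. AC50 came from Hill-equation concentration-response fits.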

[6] = Cell Viability - Mesenchymal (AID 546; active means well fitted curve in the direction sought with a large enough effect; an effect the other way counts as inactive or inconclusive;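 further: cells exposed to compound for 40 hours before reading; 0% = DMSO only and -100% = 100 µM tamoxifen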); conditions: mesenchymal cells viability, qHTS; activity change, negative = cytotoxicity: at 91.7 µM (top of the series)
Procedure, shortened: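 Human kidney mesenchymal cells from normal renal glomeruli, 1000 cells/well, rested 5 hr at 37 °C, then treated 40 hr at 37 °C in complete medium. Cellular ATP read by CellTiter-Glo luminescence; AC50 from Hill-equation fits.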

[7] = Cellular Toxicity (caspase-3) HepG2 (AID 654; active means well fitted curve in the direction sought with a large enough effect; an effect the other way counts as inactive or inconclusive;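 further: cells exposed to compound for 16 hours before reading; 0% = DMSO alone and 100% = caspase signal from 100 µM tamoxifen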); conditions: HepG2 caspase-3 activation, luminescence; series mostly up to 92.2 µM
Procedure, shortened: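 HepG2 cells (1500/well) in complete medium were treated with compounds for 16 hr at 37 °C. Caspase-3/7 activity was then read as luminescence from peptide-aminoluciferin cleavage. AC50 came from Hill fits, normalized to DMSO and 100 uM tamoxifen.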

[8] = Cellular Toxicity (caspase-3) HUV-EC-C (AID 656; active means well fitted curve in the direction sought with a large enough effect; an effect the other way counts as inactive or inconclusive;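 further: 0% = DMSO basal and 100% = 100 µM tamoxifen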); conditions: HUV-EC-C cells, caspase-3 activation (apoptosis), vehicle = 0, 100 µM tamoxifen = 100%; series mostly up to 92.2 µM
Procedure, shortened: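 Luminescent Caspase-Glo 3/7 readout after 16 h, 37 °C compound exposure of HUV-EC-C endothelial cells, 1000 per well, complete medium. AC50 derived by Hill fitting, with DMSO as baseline and 100 uM tamoxifen as full activation.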

[9] = Cellular Toxicity (caspase-3) SHSY5Y (AID 657; active means well fitted curve in the direction sought with a large enough effect; an effect the other way counts as inactive or inconclusive); conditions: SH-SY5Y caspase-3 activation, DMSO zero, 10 µM staurosporine = 100%; series mostly up to 91.7 µM
Procedure, shortened: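 Luminescent Caspase-Glo 3/7 read-out, 1 hr room temperature, follows 16 hours of compound treatment of SH-SY5Y cells at 37 °C. Normalization: DMSO basal, 10 uM staurosporine as 100%; AC50 values from Hill-equation concentration-response fits.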

[10] = Cellular Toxicity (caspase-3) BJ (AID 658; active means well fitted curve in the direction sought with a large enough effect; an effect the other way counts as inactive or inconclusive); conditions: BJ fibroblasts, luminescence, normalized: DMSO 0%, staurosporine 100%; series mostly up to 91.7 µM
Procedure, shortened: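 BJ human foreskin fibroblasts, 1000 cells/well, treated 16 hours at 37 °C in complete medium; caspase 3/7 activity by Caspase-Glo luminescence after 1 hr at room temperature. Normalized to DMSO and 10 uM staurosporine; AC50 from Hill fits.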

[11] = Cellular Toxicity (caspase-3) SK-N-SH (AID 661; active means well fitted curve in the direction sought with a large enough effect; an effect the other way counts as inactive or inconclusive); conditions: SK-N-SH caspase-3 activation, qHTS; series mostly up to 91.7 µM
Procedure, shortened: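 SK-N-SH human neuroblastoma cells (1500/well) were treated with compounds for 16 hr at 37 °C in complete medium; caspase 3/7 activity was read by Caspase-Glo luminescence. AC50 came from Hill fits of data normalized to DMSO and 10 uM staurosporine.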

[12] = biological target: Glucocorticoid receptor (Homo sapiens) (UniProt P04150); test: GR-EFC Redistribution (AID 451; calls by dose curve; further: potency means the concentration at half of the fitted maximal effect); conditions: CHO-K1 GR-EFC translocation, beta-gal luminescence, 2 h
Procedure, shortened: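 CHO-K1 cells expressing nuclear EA and GR-ED fragments of b-gal; compounds titrated up to 46 uM final, 2 h at 37 C. GR nuclear translocation read as complemented b-gal luminescence after 1 h RT detection.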

[13] = biological target: 3',5'-cyclic-AMP phosphodiesterase 4B (Homo sapiens) (UniProt Q07343); test: qHTS Assay for Inhibitors of PDE-IV (AID 607; active means well fitted activation curve with a large enough effect in the main read-out, with a control signal flat, not every such curve was filed as active; further: % of control where 0% means no effect); conditions: HEK293 ACTOne CNG channel cells, membrane potential fluorescence; series mostly up to 22.9 µM
Procedure, shortened: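 HEK293 ACTOne cells with CNG channel (1000/well), endogenous PDE4; membrane potential dye, compounds up to 22.9 uM final. Fluorescence Ex 535/Em 590; RO 20-1724 (100 uM final) as reference.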

3',5'-cyclic-AMP phosphodiesterase 4B (Homo sapiens), sequence (Q07343 whole entry, looked up): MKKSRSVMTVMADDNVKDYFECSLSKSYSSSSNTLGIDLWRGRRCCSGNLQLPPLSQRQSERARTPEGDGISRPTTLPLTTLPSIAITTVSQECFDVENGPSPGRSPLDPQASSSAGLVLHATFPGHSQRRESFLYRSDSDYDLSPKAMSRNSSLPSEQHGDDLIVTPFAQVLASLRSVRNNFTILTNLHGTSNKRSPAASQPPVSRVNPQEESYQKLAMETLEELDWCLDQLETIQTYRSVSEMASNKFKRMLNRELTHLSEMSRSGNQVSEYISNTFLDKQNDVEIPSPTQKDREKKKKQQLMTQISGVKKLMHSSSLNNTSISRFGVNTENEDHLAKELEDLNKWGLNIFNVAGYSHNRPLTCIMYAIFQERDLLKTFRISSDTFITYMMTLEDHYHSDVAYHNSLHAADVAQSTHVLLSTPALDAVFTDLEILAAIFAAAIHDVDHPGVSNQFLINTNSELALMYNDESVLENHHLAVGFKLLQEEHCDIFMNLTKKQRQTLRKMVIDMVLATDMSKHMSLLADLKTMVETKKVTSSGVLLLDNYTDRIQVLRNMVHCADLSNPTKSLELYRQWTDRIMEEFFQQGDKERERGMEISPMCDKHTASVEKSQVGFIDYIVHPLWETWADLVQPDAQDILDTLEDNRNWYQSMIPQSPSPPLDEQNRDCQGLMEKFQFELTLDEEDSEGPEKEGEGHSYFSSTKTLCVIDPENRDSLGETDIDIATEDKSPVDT
Glucocorticoid receptor (Homo sapiens), sequence (P04150 whole entry, looked up, the tested form may be a part): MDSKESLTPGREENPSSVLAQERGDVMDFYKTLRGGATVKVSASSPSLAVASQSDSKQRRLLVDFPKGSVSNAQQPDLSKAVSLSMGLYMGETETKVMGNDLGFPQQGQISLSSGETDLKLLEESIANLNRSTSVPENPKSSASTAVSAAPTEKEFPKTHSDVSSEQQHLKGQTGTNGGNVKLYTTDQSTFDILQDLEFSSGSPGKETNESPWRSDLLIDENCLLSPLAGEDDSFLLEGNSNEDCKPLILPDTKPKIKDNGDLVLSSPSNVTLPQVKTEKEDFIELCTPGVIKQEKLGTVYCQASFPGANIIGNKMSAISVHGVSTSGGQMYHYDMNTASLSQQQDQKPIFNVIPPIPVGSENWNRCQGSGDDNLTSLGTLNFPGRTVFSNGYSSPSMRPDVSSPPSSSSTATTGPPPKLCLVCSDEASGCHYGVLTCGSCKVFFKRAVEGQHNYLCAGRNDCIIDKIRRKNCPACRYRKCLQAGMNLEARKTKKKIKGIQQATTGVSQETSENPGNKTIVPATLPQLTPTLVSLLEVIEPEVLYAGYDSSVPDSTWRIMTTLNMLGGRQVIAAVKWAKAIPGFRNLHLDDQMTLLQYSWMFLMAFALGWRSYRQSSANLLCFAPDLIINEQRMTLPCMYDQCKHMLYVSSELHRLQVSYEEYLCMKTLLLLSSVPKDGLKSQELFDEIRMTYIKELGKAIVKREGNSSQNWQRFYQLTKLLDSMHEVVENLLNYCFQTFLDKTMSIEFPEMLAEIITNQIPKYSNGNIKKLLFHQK

COc1cc(/C=C/C(=O)CC(=O)/C=C/c2ccc(O)c(OC)c2)ccc1O
active: Potency [4] 31.6 µM | Potency [5] 31.6 µM
inactive: activity, negative = inhibition ([1]; at 17.2 µM (top of the series)) -22.7% | Potency [2] > 20.6 µM | Potency [3] | Potency [6] | Potency [7] | outcome [8] | outcome [9] | outcome [10] | Potency [11]

Nc1cc(-c2ccncc2)c[nH]c1=O
inactive: activity, negative = inhibition ([1]; at 17.2 µM (top of the series)) -17.5% | Potency [2] > 20.6 µM | Potency [12] > 20.6 µM | outcome [13]

NO
inactive: activity, negative = inhibition ([1]; at 38 µM (top of the series)) 11.6% | outcome [13]

CN(C)C(N)=NCCC[C@H](N)C(=O)O
inactive: activity, negative = inhibition ([1]; at 38 µM (top of the series)) -11.7% | Potency [2] > 46 µM | Potency [12] > 46 µM | outcome [13]

NCCNC(=O)c1ncsc1-c1cccc(F)c1
inactive: activity, negative = inhibition ([1]; at 38 µM (top of the series)) 3.48% | Potency [2] > 46 µM | Potency [12] > 46 µM | outcome [13]

Oc1cc2c(cc1O)CN(C(=S)NCCc1ccc(Cl)cc1)CCC2
inactive: activity, negative = inhibition ([1]; at 38 µM (top of the series)) 6.62% | Potency [2] > 46 µM | Potency [12] > 46 µM | outcome [13]

O=C(Nc1ccccc1)c1cc([N+](=O)[O-])ccc1Cl
inactive: activity, negative = inhibition ([1]; at 38 µM (top of the series)) -18.8% | Potency [2] > 46 µM | Potency [12] > 46 µM | outcome [13]

CC(=O)SCC[N+](C)(C)C
inactive: activity, negative = inhibition ([1]; at 38 µM (top of the series)) 1.77% | Potency [2] > 46 µM | Potency [12] > 46 µM | Potency [3] | outcome [13]

CN1[C@@H](CC(=O)c2ccccc2)CCC[C@H]1C[C@H](O)c1ccccc1
inactive: activity, negative = inhibition ([1]; at 17.2 µM (top of the series)) 5.71%

OC[C@H]1O[C@@H](n2cnc3c(Nc4ccccc4)ncnc32)[C@H](O)[C@@H]1O
inactive: activity, negative = inhibition ([1]; at 17.2 µM (top of the series)) 17.7% | Potency [2] > 20.6 µM

COC(=O)c1c(C)[nH]c(C)c1C(=O)c1ccccc1Cc1ccccc1
inactive: activity, negative = inhibition ([1]; at 38 µM (top of the series)) -23% | Potency [2] > 46 µM | Potency [12] > 46 µM | outcome [13]

O=C(O)[C@@H]1C[C@@H](C(=O)O)N1
inactive: Potency [2] > 46 µM | Potency [12] > 46 µM | Potency [3]

CC(C)NC[C@H](O)COc1cccc2[nH]ccc12
inactive: Potency [2] > 46 µM | Potency [12] > 46 µM | Potency [3] | outcome [13]

CN1[C@@H]2CC[C@H]1CC(OC(c1ccccc1)c1ccccc1)C2 (stereo partly drawn)
inactive: Potency [2] > 46 µM | Potency [12] > 46 µM and > 9.22 µM | Potency [3] | outcome [13]

COc1cc2c(CCNC(C)=O)c[nH]c2cc1Cl
inactive: Potency [2] > 46 µM | Potency [12] > 46 µM | Potency [3] | outcome [13]

O=C(O)c1ccccc1Nc1cccc(C(F)(F)F)c1
inactive: Potency [2] > 20.6 µM | Potency [12] > 20.6 µM | Potency [3]

OC[C@H]1O[C@@H](n2cnc3c(NC4CCCC4)ncnc32)[C@H](O)[C@@H]1O
inactive: Potency [2] > 20.6 µM

CCOc1ccc2nc(S(N)(=O)=O)sc2c1
inactive: Potency [2] > 20.6 µM

Cc1cc(NC(=O)Nc2ccc3c(ccn3C)c2)sn1
inactive: Potency [2] > 46 µM | Potency [12] > 46 µM | outcome [13]
